# Experimental data taken from PubChem BioAssay AID488841 (Sanford-Burnham Center for Chemical Genomics, 2010).
# In all, about 1,400 compounds went through this assay and about 380 (27%) were called active.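 Rule for the calls: active = mean inhibition above 50% across duplicate retests at 10 µM; inactive = the rest.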 This is one part of the list.
# Experiment: inhibition of NALP1/ASC/caspase-1 reporter signal in yeast, confirmation, NALP1 inhibitor project, S. cerevisiae, luminescence, single concentration (AID 488841);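 note: plate controls were DMSO in galactose medium for no effect and cells in plain SD medium for full effect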
# Conditions: S. cerevisiae NALP1/ASC/Caspase-1 reporter, beta-gal luminescence; at 10 µM; active compounds read high
row,Compound,inhibition
1,CC1(C)CCSC(/C=C/c2ccccc2)=N1,84% (active)
2,O=C(Nc1cccc(-c2nc3ncccc3o2)c1)c1cc2ccccc2o1,46.4% (inactive)
3,COC(=O)c1ccc(/C=C(\C#N)C(=O)NC(C)c2ccccc2)cc1 (configuration not stated),23.2% (inactive)
4,O=C1c2cccc(O)c2C(=O)c2c(O)cccc21,62.8% (active)
5,O=C(Cc1coc2cc3c(cc12)CCC3)NCC1(N2CCCCC2)CCCCC1,22.9% (inactive)
6,O=C1/C(=C/c2ccccc2)CCCc2ccccc21,57.9% (active)
7,CC(C)(C)n1nc(-c2ccc(F)cc2)c2c(N)ncnc21,91.7% (active)
8,COC(=O)c1ccccc1SC1CC(=O)N(c2ccccc2)C1=O (configuration not stated),40.2% (inactive)
9,OCCNc1c2ccccc2nc2c(F)c(F)c(F)c(F)c12,34.6% (inactive)
10,Oc1c(Br)cc(Br)cc1C=Nc1cccnc1,36.4% (inactive)
11,c1ccc(CC2CCN(c3nnnn3-c3ccccc3)CC2)cc1,26.4% (inactive)
12,CCCCCCOc1ccc(OC(=O)c2ccncc2)cc1,24.9% (inactive)
13,COc1ccc(N2C(=O)C3[C@@H](C2=O)C2(Cl)C(Cl)=C(Cl)C3(Cl)C2(OC)OC)cc1 (some centres not stated),42% (inactive)
14,CCOC(=O)NC1(NCc2ccccc2)Oc2ccccc2O1,32.2% (inactive)
15,O=C(NCCc1csc(-c2ccccc2)n1)c1ccc(Br)o1,57.4% (active)
16,O=S(=O)(N1CCCCC1)N1CCN(c2ccc(F)cc2)CC1,29.6% (inactive)
17,CCOc1ccc(OCCSc2nc3ccccc3o2)cc1,42.4% (inactive)
18,CC(=O)C1=C(O)C(=O)N(CCC(=O)O)C1c1ccc(Cl)cc1Cl (configuration not stated),24.1% (inactive)
19,O=S(=O)(CC(CN1CCCC1)N1CCCC1)c1ccc2ccccc2c1 (configuration not stated),21.4% (inactive)
20,Cc1ccc(NC(=O)/C=C\C(=O)NCC(=O)O)cc1C,30.8% (inactive)
21,COc1ccccc1OCC(=O)NCCSCc1ccccc1Cl,55.5% (active)
22,COc1cc(C2SCC(=O)N2CCCN(C)C)cc(OC)c1OC (configuration not stated),17.5% (inactive)
23,COC(=O)/C=C/C(=O)N1CCN(c2cccc(Cl)c2)CC1,54.7% (active)
24,CN(C)c1ccc(/C=N/NC(=O)c2nnn(-c3nonc3N)c2CN(C)c2ccccc2)cc1,25.6% (inactive)
25,CC(C)Oc1ccc(Cc2cnc(N)nc2N)cc1,9.95% (inactive)
26,CCC(Cc1ccccc1)NC(=O)C1CCN(S(=O)(=O)c2c(C)noc2C)CC1 (configuration not stated),26.1% (inactive)

row,Compound,inhibition
1,CC(C)c1nc(SCC(=O)Nc2ccc3c(c2)OCCO3)n[nH]1,19.3% (inactive)
2,CCCOc1ccccc1NC(=O)/C=C/C(N)=O,71.2% (active)
3,COc1ccccc1N1C(=O)C2CCC(c3ccccc3)CC2C1=O (configuration not stated),40.1% (inactive)
4,CCOc1ccc(OCCCCn2ccnc2)cc1,34.5% (inactive)
5,Cc1ccc(Nc2cc(C)nc(NCc3ccccc3)n2)cc1,58.3% (active)
6,Cc1cccc(Cn2c(C(C)(C)C)cc3cccnc32)c1,26% (inactive)
7,COc1ccc(C(=O)Nc2ccc(S(=O)(=O)Nc3nccc(C)n3)cc2)cc1OC,31.2% (inactive)
8,O=C1CSC(=S)N1c1cccc(O)c1,99% (active)
9,O=[N+]([O-])c1cccc(CNc2ccc3c(c2)CCC3)c1,52.9% (active)
10,O=C(c1ccc2c(Cl)c3c(nc2c1)CCCC3)N1CCN(c2ccc(F)cc2)CC1,64.8% (active)
11,COc1ccc(OC)c(/C=c2\sc3nc(-c4cccs4)nn3c2=O)c1,28.1% (inactive)
12,COc1cc2nc(Cl)nc(N3CCN(C)CC3)c2cc1OC,39.5% (inactive)
13,CSc1ccc(S(=O)(=O)NCc2ccc(C)cc2)cc1,38.7% (inactive)
14,COC(=O)N/N=C/c1ccc(OC(=O)c2ccco2)c(OC)c1,22.6% (inactive)
15,N#CC1=C(N)Oc2n[nH]c(-c3cccs3)c2C1C1CCCCC1 (configuration not stated),35.7% (inactive)
16,c1ccc2c(Nc3nc(N4CCOCC4)c4ccccc4n3)cccc2c1,93.2% (active)
17,Cc1cc2ccccn2c1C(C[N+](=O)[O-])c1ccc(N(C)C)cc1 (configuration not stated),31.1% (inactive)
18,COCCNC(=O)CCc1ccc(S(=O)(=O)Nc2ccc(C)cc2)cc1,25.8% (inactive)
19,CNc1ccc(/C=C/C(=O)c2ccc3c(c2)OCCO3)cc1[N+](=O)[O-],52.8% (active)
20,Cc1cc(C)n(CCOc2ccc(Cl)cc2Cl)n1,53.1% (active)
21,NC(C(=O)O)C1CC(Cl)=NO1 (configuration not stated),24.8% (inactive)
22,Cc1nc(NC(=O)CCc2ccccc2)ccc1Br,64% (active)
23,c1csc(CNc2nc3ccccc3n2CCN2CCOCC2)c1,33.5% (inactive)
24,O=C(Cn1c(=O)oc2ccccc21)Nc1ccc(Cl)cc1,33% (inactive)
25,CCOC(=O)C1=C(O)c2ccccc2C(=O)/C1=C\c1ccc(C)cc1,30.2% (inactive)
26,CCCc1[nH]nc2c1C(c1ccoc1)C(C#N)=C(N)O2 (configuration not stated),37.9% (inactive)

row,Compound,inhibition
1,CCCN1CCN(CCCNC(=O)CCNC(=O)Cn2ccc3ccccc3c2=O)CC1,35.5% (inactive)
2,Cc1cc(C)c([C@@H]2C[C@H]3CN(C4CCCC4)C(=O)[C@]34CCCN24)c(-n2cccn2)c1,28.9% (inactive)
3,O=C(Nc1ccc(Nc2ccccc2)cc1)C(Cl)Cl,78.8% (active)
4,COC(=O)C1=C(C)NC(C)=C(C(=O)OC)C1c1ccc(OC(=O)c2oc3ccccc3c2C)c(OC)c1,10.6% (inactive)
5,CCOc1ccc(CNC(=O)c2cc3oc4ccccc4c3n2C)cc1,7.2% (inactive)
6,O=C1S/C(=C\c2ccc(N3CCOCC3)o2)C(=O)N1c1ccccc1,45.5% (inactive)
7,CCCc1cc(C(=O)O)c2ccccc2n1,27.6% (inactive)
8,O=C(/C=C/c1ccc2c(c1)OCCCO2)c1ccccc1O,61.6% (active)
9,COc1ccc(C(=O)NCc2ccccc2)cc1S(=O)(=O)N1CCCc2ccccc21,32.7% (inactive)
10,FC(F)Oc1ccc(/C=N/c2c(-c3ccc(OC(F)F)cc3)nc3n2CCS3)cc1,31.2% (inactive)
11,COC1=C(N)C(=O)c2nc(-c3nc(C(=O)O)c(C)c(-c4ccc(OC)c(OC)c4O)c3N)ccc2C1=O,33.7% (inactive)
12,N#Cc1cnn(-c2ncnc3sc4c(c23)CCCC4)c1N,33.3% (inactive)
13,COc1ccc(CC2(C)OC(c3ccc(C)cc3)=NN2C(C)=O)cc1 (configuration not stated),55.5% (active)
14,CCOC(=O)C1CCCN(C2CC(=O)N(c3cccc(C(F)(F)F)c3)C2=O)C1 (configuration not stated),32.6% (inactive)
15,CC1CCN(Cc2ccc(-c3nn[nH]n3)cc2)CC1,21.2% (inactive)
16,CCOC(=O)C1CCN(C(=O)c2cc3cc4cc(OC)ccc4nc3o2)CC1,45.9% (inactive)
17,Cc1ccc(C(=O)NCCSCc2ccccc2)cc1[N+](=O)[O-],52.6% (active)
18,CC(C)N1CCC2(CC1)N=C(c1ccc3c(c1)OCO3)CC(c1cc(Cl)ccc1O)N2 (configuration not stated),62.8% (active)
19,CCc1ccc(S(=O)(=O)/N=C2/C=C(Sc3ncn[nH]3)C(=O)c3ccccc32)cc1,86.3% (active)
20,COc1cccc(/C=N/NC(=O)CCc2c(C)n[nH]c2C)c1,25.8% (inactive)
21,Cc1nc2c(=O)n(C)c(=O)n(C)c2nc1Cl,36.3% (inactive)
22,O=P(CCCCCCCCCP(=O)(c1ccccc1)c1ccccc1)(c1ccccc1)c1ccccc1,39% (inactive)
23,O=C1NC(c2ccccc2)Nc2c1sc(=S)n2-c1ccccc1 (configuration not stated),25.1% (inactive)
24,CCOC(=O)c1sc(=S)n(-c2ccc(OC)cc2)c1C,38.4% (inactive)
25,COc1ccc2c(c1)C1=NN(/C(C)=C/C(C)=O)C(c3ccc(F)cc3)C1CC2 (configuration not stated),42.4% (inactive)
26,CC1(C)NC(=O)N(CCCCOc2ccc3ccccc3c2Cl)C1=O,38.6% (inactive)

row,Compound,inhibition
1,CCCCCCCCCCCCCCCC[n+]1cccc2ccccc21,95% (active)
2,CC(=O)c1c(C)oc2c1C(=O)c1ccccc1C2=O,35.8% (inactive)
3,CCOC(=O)Nc1cccc(Nc2ccccc2)c1,52.2% (active)
4,COc1ccc(NC(=O)c2sc(N3CCOCC3)nc2-c2ccccc2)c(OC)c1,48.4% (inactive)
5,O=C(Nc1nccs1)c1sc2ccccc2c1Cl,61.4% (active)
6,C/C(=C(\C#N)C(=O)NCc1ccccc1)N(C)C,33.3% (inactive)
7,Cn1ncc(S(=O)(=O)Cc2ccccc2)c(Cl)c1=O,21.1% (inactive)
8,Cn1nnc(NC(=O)/C=C/c2ccco2)n1,35% (inactive)
9,Cc1ccc(NCC(=O)Nc2c(C)n(C)n(-c3ccccc3)c2=O)cc1S(=O)(=O)N(C)C,15.9% (inactive)
10,CCn1ncc([N+](=O)[O-])c1C(=O)Nc1ccc(C(=O)N2CCCCC2)cc1,32.5% (inactive)
11,Cc1cccnc1NC(=O)c1ccccc1NC(=O)C(C)(C)C,36.7% (inactive)
12,COC(=O)c1c(N)c(C#N)c2n1CCCCC2,21% (inactive)
13,CC1CCN(c2nc(NCc3ccco3)nc(N)c2[N+](=O)[O-])CC1,67.3% (active)
14,CCNC(=S)SCCOc1ccccc1C,57.5% (active)
15,Cn1c(=O)n(CCCOc2ccc(Cl)cc2)c2ccccc21,45.5% (inactive)
16,COc1ccccc1OCC(=O)NCCSCc1cccc(Cl)c1,59.4% (active)
17,Oc1c(Br)cc(Br)cc1C=Nc1ccc2c(c1)OCO2,48.6% (inactive)
18,CCOC(=O)N1CCN(CC(O)COc2ccccc2C(C)(C)C)CC1 (configuration not stated),42.4% (inactive)
19,Cc1cc(C)cc(Cn2ncc(Cl)c(Cl)c2=O)c1,60.6% (active)
20,CC(CC(=O)Nc1cccc(Cl)c1)c1ccccc1 (configuration not stated),42.7% (inactive)
21,CCOC(=O)c1c(C)[nH]c(N=Nc2cccc(C)c2)c1C,46.4% (inactive)
22,O=C(O)CC1NC(=S)N(c2ccccc2)C1=O (configuration not stated),29.9% (inactive)
23,CCOC(=O)C1CCCN(Cc2ccc(OCC)cc2)C1 (configuration not stated),41.2% (inactive)
24,CC(=O)c1ccc(S(=O)(=O)N2CCCC2)cc1,23.6% (inactive)
